Assay outcomes from PubChem BioAssay.
This is a sample that favours compounds with a hit; in the whole collection about 7.5% have one here.
ELG1 genotoxic = induces genotoxicity in HEK293T cells with luciferase-tagged ELG1 | HEK293T ELG1-luciferase reporter, luminescence, 16 h | Potency, µM (series often up to 46 µM), most hits filed as activators | 330,000 compounds, 1.3% hits | AID 504466; also: nearly all actives have a fitted effect of over 60% in size
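Luminescence read-out: rising ELG1-luciferase signal, reflecting elevated ELG1 protein under genetic stress, flags genotoxic compounds. Cells were treated for 16 hr at 37 °C before ONE-Glo detection.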
FLuc modulator = counter-screen for miR-21 project: firefly luciferase inhibitors or activators. 360,000 compounds, 6.9% hits. AID 588342. purified FLuc, Km substrates, luminescence inhibition. Potency, µM (series often up to 57.5 µM), most hits filed as inhibitors. P08659; also: nearly all actives have a fitted effect of over 55% in size
Target sequence (P08659 whole entry, looked up): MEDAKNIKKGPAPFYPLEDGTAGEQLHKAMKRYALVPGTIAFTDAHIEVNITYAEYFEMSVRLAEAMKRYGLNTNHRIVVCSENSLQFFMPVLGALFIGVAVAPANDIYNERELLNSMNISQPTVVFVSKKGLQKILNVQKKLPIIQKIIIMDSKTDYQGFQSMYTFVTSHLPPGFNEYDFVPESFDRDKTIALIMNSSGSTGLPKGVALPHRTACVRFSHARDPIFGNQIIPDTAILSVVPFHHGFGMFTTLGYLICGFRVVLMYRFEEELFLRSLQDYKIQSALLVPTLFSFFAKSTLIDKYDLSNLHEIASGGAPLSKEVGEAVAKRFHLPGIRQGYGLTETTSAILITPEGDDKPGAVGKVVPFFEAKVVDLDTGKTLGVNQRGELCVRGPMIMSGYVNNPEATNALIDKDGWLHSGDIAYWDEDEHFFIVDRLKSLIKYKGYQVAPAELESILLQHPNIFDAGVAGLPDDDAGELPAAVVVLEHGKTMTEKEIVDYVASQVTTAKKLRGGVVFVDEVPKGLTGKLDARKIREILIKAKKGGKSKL
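Purified P. pyralis luciferase, 10 nM final, with Km-level 10 uM D-luciferin and 10 uM ATP in 50 mM Tris acetate pH 7.5, 10 mM Mg acetate, 0.01% Tween-20, 0.05% BSA; 6-point qHTS titration about 60 µM downward; luminescence read.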
Rab9 prom act = activates the Rab9 promoter. Huh7 Rab9 promoter-luciferase reporter, luminescence, 24 h. Potency, µM (series often up to 9.22 µM), usual class: activators. 320,000 compounds, 2.8% hits. AID 485297; also: nearly all actives have a fitted effect of over 60% in size
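Huh7 cells stably carrying Rab9 promoter–luciferase reporter, plated 1500 cells/well, compound added after 2 h and incubated 24 h at 37 °C; luciferase luminescence then read after 10 min with detection reagent.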
NPC1 prom act = activates the NPC1 promoter. AID 485313. 320,000 compounds, 2.4% hits. Potency, µM (highest dose often 9.22 µM), most hits filed as activators. Huh7 NPC1 promoter luciferase reporter, 24 h; also: nearly all actives have a fitted effect of over 60% in size
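Stable NPC1-promoter luciferase Huh7 line; cpd (DMSO) 24 h, 37 °C, 5% CO2; Amplite luciferase reagent 10 min RT; luminescence readout. qHTS format.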
KinaseGlo FLuc = Kinase-Glo luciferase inhibition (counter-screen); Q27757; Kinase-Glo luciferase, ATP luminescence, 8 min; Potency, µM (titrated, usually from 38.3 µM), hits mostly inhibitors; 200,000 compounds, 0.28% hits; AID 1379; also: nearly all actives have a fitted effect of over 60% in size
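Light output from Kinase-Glo luciferase with luciferin and 10 uM ATP in 50 mM imidazole pH 7.2, KCl, MgCl2, Tween 20, BSA; compound pin-delivered, 8-min ambient incubation, then luminescence read.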
SMN2 splice up = increases expression of the SMN2 splice variant. 210,000 compounds, 2.8% hits. Potency, µM (top dose mostly 46.1 µM), usual class: activators. HEK293 SMN2-luciferase splicing reporter, luminescence, 30-36 h; also: nearly all actives have a fitted effect of over 55% in size
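HEK293 cells carry an SMN2 minigene-luciferase reporter in which exon 7 inclusion puts luciferase in frame. Cells were seeded at 2000 cells/well, attached for 10-12 hours, then exposed to compounds for 30-36 hours at 37C before ONE-Glo luminescence.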
A number is an active result; i = inactive; ? = inconclusive; nt = not tested or not shown. Calls follow the shape of the dose curve; as a rule, active = well fitted curve in the direction sought with a large enough effect; inconclusive = small, poorly fitted or top-dose-only effect, or another doubt; inactive = no such curve, though single readings can be large; an effect the other way counts as inactive or inconclusive.

SMILES | ELG1 genotoxic | FLuc modulator | Rab9 prom act | NPC1 prom act | KinaseGlo FLuc | SMN2 splice up
CCCCn1c(SCc2ccccc2C#N)nc2c(sc3ccccc32)c1=O | nt | i | nt | nt | nt | nt
CCN(CC)c1ncnc2c1cnn2-c1cc(Cl)ccc1C | nt | i | nt | nt | nt | nt
COc1ccc(-c2cn3nc(SCC(=O)Nc4cccc(C)c4C)ccc3n2)cc1 | nt | 2.1µM | nt | nt | nt | nt
Cc1ccc(S(=O)(=O)c2c(Nc3cc(C)ccc3C)sc(C(=O)c3ccc4c(c3)OCO4)c2N)cc1 | nt | i | nt | nt | nt | nt
Cc1ccc(C(=O)NCCSC(C)(C)C)cc1 | 1.8µM | ? | 0.56µM | 0.5µM | i | 10µM
CCC(=O)Nc1cccc(NC(=S)NC(=O)c2ccc(Cl)cc2)c1 | i | i | 3.5µM | ? | i | ?
Cc1cc(N)n2ncc(-c3ccccc3)c2n1 | 10µM | 9.5µM | 1.6µM | 2.8µM | i | 16µM
CCCOc1ccc(NC(=O)C2CC(=O)N/C(=N/N=C(\C)CCc3ccc4c(c3)OCO4)S2)cc1 (configuration not stated) | i | i | i | i | i | i
CN1CCN(C(=O)COCc2cc(-c3ccc4c(c3)OCO4)on2)CC1 | i | i | i | i | nt | nt
O=C(Nc1ccc(C(=O)N2CCOCC2)cc1)Nc1cccc(Cl)c1 | i | 15.1µM | i | ? | i | ?
O=[N+]([O-])c1ccc(-c2cnc3ccccc3n2)cc1 | ? | ? | ? | 3.2µM | nt | nt
CC(=O)N1CCN(Cc2nc3cc(NC(=O)c4ccc(Cl)cc4)ccc3n2C)CC1 | i | ? | i | i | i | i
CCC(=O)Nc1cc(NC(=O)CSc2ncc(-c3ccc(F)cc3)n2Cc2ccco2)ccc1C | 18µM | 12µM | ? | 2.8µM | i | i
O=C(COC(=O)Cc1ccc(Br)cc1)Nc1ccc(Cl)cn1 | i | nt | nt | nt | nt | nt
COc1ccc(C(=O)Nc2nnc(SCC(=O)NC3CC3)s2)cc1 | ? | 1.2µM | 2.5µM | 1.4µM | nt | nt
COc1ccc(-c2ccnc3nc(N4CCN(c5ccccc5)CC4)nn23)cc1 | i | i | i | i | i | i
Cc1cc(C)n(C(=O)c2cc3c(s2)CCCC3)n1 | i | 23.9µM | i | i | i | i
Cc1cccc(C)c1OCC(=O)Nc1cccc(-c2nnc(-c3ccccc3)o2)c1 | i | ? | i | i | nt | nt
Cc1ccc(NC(=O)c2ccc3c(=O)n4c(nc3c2)CCCCC4)cc1F | i | ? | i | i | nt | nt
CC(C)c1ccc(Cc2cn3cc(-c4cc5ccccc5oc4=O)nc3s2)cc1 | nt | i | nt | nt | nt | i
CCN1CCN(Cc2c(O)ccc3c2O/C(=C\c2ccccc2)C3=O)CC1 | i | i | i | i | i | i
CC(=O)c1c(C)nn(C(=O)c2cccs2)c1C | i | i | i | i | i | i
O=C(/C=C/c1ccc(Br)cc1)NC(=S)N1CCOCC1 | i | 13µM | i | i | ? | nt
Cc1[nH][nH]c(=O)c1N=Nc1ccccc1Cl | i | 15µM | i | i | nt | nt
C#CCSc1nc(-c2cccs2)ccc1C#N | i | i | i | i | i | i
SMILES | ELG1 genotoxic | FLuc modulator | Rab9 prom act | NPC1 prom act | KinaseGlo FLuc | SMN2 splice up
CC(C)(C)c1cc(NC(=O)C2CCCO2)no1 (configuration not stated) | ? | 15.1µM | i | ? | i | ?
COCCn1c(C)cc(O)c(C(c2ccccc2Cl)N2CCCCC2)c1=O (configuration not stated) | nt | i | nt | nt | nt | nt
CCCOc1ccc(C(=O)Nc2ccc(N(C)C)cc2)cc1 | 5.6µM | 0.76µM | ? | i | i | i
CCOc1cc(/C=N\NC(=O)Cc2ccccc2)ccc1OCC(=O)Nc1ccc(C)c(C)c1 | i | i | i | i | i | i
Cc1cccn2c(=O)c(C(=O)NCCc3ccccc3)cnc12 | nt | 4.8µM | nt | nt | nt | nt
COc1ccccc1CNC(=O)CCC1N=C2c3ccccc3N=C(SCc3ccc(Cl)cc3)N2C1=O (configuration not stated) | nt | i | nt | nt | nt | nt
COC(=O)c1sccc1N/N=C/c1ccc(OC)c(OC)c1OC | ? | 15µM | ? | ? | i | 14µM
COc1ccccc1CNC(=O)c1oc2ccc3c(c2c1C)C(=O)CC(C)(C)O3 | nt | 5.36µM | nt | nt | nt | i
COc1ccc(C2C(C(=O)Nc3ccccc3)=C(C)Nc3nc(-c4ccc(Cl)cc4)nn32)cc1 (configuration not stated) | nt | i | nt | nt | nt | i
CCCCc1nc2cc(C(=O)N(C)C3CCOCC3)ccc2o1 | 9.2µM | 13µM | 2.5µM | ? | nt | nt
O=S1(=O)CC/C(=N\Nc2ccccc2)c2ccsc21 | i | ? | i | i | i | i
CCOC(=O)c1ccccc1NC(=O)c1ccc2c(Cl)c3c(nc2c1)CCC3 | nt | 5.36µM | nt | nt | nt | i
CCOC(=O)c1sc2ccccc2c1OC(=O)c1ccccc1 | i | i | i | i | i | i
COc1ccccc1CNC(=O)COC(=O)c1cccc(-n2cnnn2)c1 | i | i | i | i | nt | nt
CCOC(=O)c1cccc(NC(=O)c2ccc3c(Cl)c4c(nc3c2)CCC4)c1 | nt | 0.301µM | nt | nt | nt | i
O=C(Nc1ccc(N2CCOCC2)c([N+](=O)[O-])c1)c1ccco1 | i | 17µM | ? | i | i | 13µM
CCCCCCCCCCCCC/C=C/[C@@H](O)[C@H](COP(=O)([O-])OCC[N+](C)(C)C)NC(=O)CCCCCCCCCCCCCCCCC | nt | nt | nt | nt | i | i
CS(=O)(=O)c1ccc2nc(NC(=O)c3ccccc3Br)sc2c1 | ? | 9.53µM | ? | 2.82µM | nt | nt
CC(=O)Oc1ccc(C(=O)Nc2ccc3c(c2)OCCO3)cc1 | ? | 11µM | 1.6µM | 1µM | nt | nt
COc1ccc(NC(=O)COC(=O)Cn2nnc3ccccc32)cc1 | i | i | i | i | i | i
CCOC(=O)c1ccc(OCC(=O)c2ccc(O)cc2O)cc1 | ? | 6.7µM | i | i | i | i
Cc1ccc([N+](=O)[O-])cc1NC(=O)c1ccc2c(c1)OCO2 | i | i | i | i | i | i
CC1CCN(c2ccc(C(=O)NCCc3ccccc3)cn2)CC1 | i | 24µM | ? | ? | i | ?
COc1cc2c(cc1OC)-c1c(oc3cc(O)cc(O)c3c1=O)CO2 | nt | nt | nt | nt | i | i
COc1ccccc1/C=C/C=C1\Oc2c(ccc(O)c2CN2CCN(CCO)CC2)C1=O | i | 3.8µM | i | i | i | i
SMILES | ELG1 genotoxic | FLuc modulator | Rab9 prom act | NPC1 prom act | KinaseGlo FLuc | SMN2 splice up
CCc1ccc(NC(=O)CN(Cc2ccccc2)S(=O)(=O)c2ccc3nc(C)sc3c2)cc1 | nt | i | nt | nt | nt | nt
Clc1ccc(C2=NOC(c3nnc(-c4ccccc4)o3)C2)cc1 (configuration not stated) | i | i | i | i | nt | nt
CCCCc1ccc(NC(=O)CC(C)=O)cc1 | ? | i | i | i | i | i
[N-]=[N+]=Nc1nc2c(N)ncnc2n1C1OC(CO)C(O)C1O (configuration not stated) | nt | nt | nt | nt | i | i
Fc1ccc(C2=Nn3c(nnc3-c3n[nH]c4c3CCC4)SC2)cc1 | 18µM | i | i | i | i | 20µM
O=C(NCCCc1nc2ccccc2n1Cc1ccccc1Cl)c1ccco1 | nt | i | nt | nt | nt | i
CC1=NN(C(N)=S)C(=O)C1N=Nc1ccccc1 (configuration not stated) | ? | 24µM | i | i | i | i
CC1Sc2ccc(C(=O)O)cc2NC1=O (configuration not stated) | i | i | i | i | i | i
Cc1cccc(C2Nc3cccc4cccc(c34)N2)c1 | i | 21.3µM | i | ? | nt | nt
Cc1ccc2nc(-c3c[nH]c4ccccc34)c(Nc3ccccc3C)n2c1 | nt | i | nt | nt | nt | ?
